From PubChem BioAssay AID504651 (National Center for Advancing Translational Sciences (NCATS), 2011)
In all, about 360,000 compounds went through this assay and about 130 (0.036%) were called active. The sample holds actives, similar compounds and a random draw of the others, so the mix is not that of the screen. No stated cut-off is given here; in the data, active means potentiation above about 30%; inactive means the rest.

Target: D(1A) dopamine receptor (Homo sapiens) (UniProt P21728)
Assay: Potentiators of Human D1 Dopamine Receptor: qHTS; further: 0% is about no effect
Conditions: HEK293 TREx D1 cells, calcium flux, dopamine EC20 potentiation; at 10 µM; active compounds read high

Sequence of D(1A) dopamine receptor (Homo sapiens) (P21728 whole entry, looked up): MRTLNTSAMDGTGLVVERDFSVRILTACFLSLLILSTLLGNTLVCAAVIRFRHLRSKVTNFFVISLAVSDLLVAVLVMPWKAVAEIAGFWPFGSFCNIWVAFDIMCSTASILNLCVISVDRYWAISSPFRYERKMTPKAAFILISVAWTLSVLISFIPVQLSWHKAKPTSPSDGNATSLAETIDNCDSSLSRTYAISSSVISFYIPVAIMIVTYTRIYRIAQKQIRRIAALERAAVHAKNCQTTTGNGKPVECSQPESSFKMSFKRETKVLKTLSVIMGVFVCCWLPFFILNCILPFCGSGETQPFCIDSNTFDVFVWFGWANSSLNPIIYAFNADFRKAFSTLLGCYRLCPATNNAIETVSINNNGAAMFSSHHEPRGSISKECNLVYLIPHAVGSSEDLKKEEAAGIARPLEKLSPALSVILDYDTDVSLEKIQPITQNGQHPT

potentiation, inactive:
CN1CCOc2cc(S(=O)(=O)N3CCN(S(=O)(=O)c4c(F)cccc4F)CC3)cnc21 -1.8%, O=C(Nc1ccc(C(=O)OCc2cc(=O)n3nc(C4CC4)sc3n2)cc1)c1ccc(F)cc1 -0.15%, Cc1cccc2nc(-c3ccc(Cl)s3)c(Nc3ccc4c(c3)OCCO4)n12 1.7%, CCN(CC)S(=O)(=O)c1ccc2c(c1)nc(CN(C)C(=O)Nc1ccc(Cl)cc1)n2C 0.4%, Cc1csc2nc(COC(=O)c3ccccc3NC(=O)c3ccccc3Cl)cc(=O)n12 1.1%, CCCCC(CC)CNC(=O)C1CCN(S(=O)(=O)c2cccc3nsnc23)CC1 (stereo not drawn) 3.8%, CCS(=O)(=O)c1nc(S(=O)(=O)c2ccc(C)cc2)c(NCc2ccc(Cl)cc2)s1 -2.95%, CCOC(=O)c1c(NC(=O)/C=C/c2ccc(OC)cc2)sc2c1CCC(C)C2 (stereo not drawn) 0.15%, N#CN1CCC(NS(=O)(=O)c2cccc(F)c2)C1 (stereo not drawn) -6.75%, CCOc1ccc(OCC)c(NC(=O)c2c(C)nn(-c3ccccc3)c2-n2cccc2)c1 -0.5%, CCN(CCCNC(=O)Cn1ncc2c3ccccc3n(C)c2c1=O)Cc1ccccc1 -1.8%, CCOc1ccc(C2CC(=O)c3c([nH]c(C(=O)OCc4ccccc4)c3C)C2)cc1 (stereo not drawn) -3.65%, O=C1Cc2cc(S(=O)(=O)Nc3ccc(OC(F)(F)F)cc3)cc3c2N1CCC3 1.65%, Cc1ccc(NC(=O)C2CCN(S(=O)(=O)c3cc(-c4noc(C)n4)ccc3C)CC2)c(C)c1 -4.05%, O=C(c1cnn(-c2ccc(F)cc2)c1-n1cccc1)N1CCN(c2ccc(F)cc2)CC1 -1.95%, CCc1ccc(N2C(=O)CN(S(=O)(=O)CC)CC2(C)C(=O)NC2CCCCC2)cc1 (stereo not drawn) -0.1%, CC(C)CNc1ncnc2c1nnn2C 2.3%, O=C(CSc1n[nH]c(-c2ccccc2)n1)N1CCCCC1 2.7%, Cc1ccc(Cn2ncc3c4sc(C)cc4n(C)c3c2=O)c(C)c1 0.9%, CCC1=Nc2cc(C(=O)NCCCOC(C)C)ccc2Sc2ccc(C)cc21 3.75%, Cc1cc2c(cc1S(=O)(=O)CCC(=O)Nc1ccc(OC(F)(F)F)cc1)OCC(=O)N2 -3.35%, Cc1c(C(=O)Nc2cccc(Cl)c2)oc2ccc(S(=O)(=O)N3CCOCC3)cc12 -2.25%, CCc1ccc(NS(=O)(=O)c2ccc3[nH]cc(C(=O)NCCc4cccc(C)c4)c(=O)c3c2)cc1 2.6%, Cc1ccc(-n2ncc(C(=O)N(C)Cc3ccccc3)c2-n2cccc2)cc1 -0.5%, Cc1ccc(CN2COc3cc(C)c4c(oc(=O)c5ccccc54)c3C2)cc1 -0.2%, CCCCn1c(=O)c2oc3ccccc3c2n(CC(=O)Nc2ccccc2OC)c1=O 1.65%, Cc1cccc(C(=O)N2c3nc(-c4ccco4)nn3C3(CCCCC3)[C@@H]3CCCC[C@@H]32)c1 -0.1%, Cc1cc(F)ccc1NC1(c2ccccc2)C(=O)c2ccccc2C1=O -5.75%, Cc1ccccc1C(=O)Nc1nnc(S(=O)(=O)N(C)c2ccc(Cl)cc2)s1 -0.45%, COc1cccc(C(=O)Nc2ccc(-c3cc(C(F)(F)F)nn3-c3ccccc3)cc2)c1 -4.85%, CCOC(=O)c1c(C)n(S(=O)(=O)c2ccc(C)cc2C)c2ccc(NS(=O)(=O)c3ccc(C)cc3C)cc12 -1.05%, COc1ccc(CCNc2nc(-c3ccc(Cl)cc3)cc(C(F)(F)F)n2)cc1OC 0.65%, Cc1cc2c(s1)c1cnn(Cc3cc(F)c(Cl)cc3Cl)c(=O)c1n2C -0.95%, Cc1ccc(S(=O)(=O)N2CCC(C(=O)Nc3cc(C)ccc3C)CC2)cc1 -2.85%, Cc1ccc(CNC(=O)CCc2c(C)nc3c(c(C)nn3-c3ccccc3)c2C)cc1 -2.25%, COc1ccc(N2CCN(S(=O)(=O)CCNC(=O)C(c3ccccc3)c3ccccc3)CC2)cc1 -0.4%, COC(=O)c1c(NC(=O)C(C)Oc2ccc(Cl)c(C)c2)sc(C)c1C (stereo not drawn) 0.65%, COc1cccc(-c2nnc(SCC(=O)N3CCC(C)CC3)o2)c1 -1.7%, Cc1ccccc1CNC(=O)CCc1cn(Cc2ccccc2C)c2ccccc12 -5.7%, Cc1ccc(C)c(Cn2c(C(=O)O)c(CNCc3cccs3)c3ccccc32)c1 19.9%, COc1ccc(Cc2nc3ccc(C(=O)NCc4ccccc4C)cc3o2)cc1 -2.05%, O=C(Cc1ccc(Cl)cc1)NCC(c1cccs1)S(=O)(=O)c1ccc(Cl)cc1 (stereo not drawn) -0.5%, CC(=O)c1ccc(NC(=O)CSc2nc(-c3ccccc3F)nc3c2c(=O)n(C)c(=O)n3C)cc1 -0.45%, CCSc1nnc(NC(=O)c2cc(=O)c3cc(C)c(C)cc3o2)s1 0.15%, COC(=O)c1ccccc1NC(=O)c1ccc(C#N)cc1 3.5%, O=C(Cn1c(=O)n(Cc2cccs2)c(=O)c2cccnc21)Nc1ccc(F)cc1 -2.6%, COc1ccc(-c2cccc(NS(=O)(=O)c3cc(C)c(OC)c(C)c3C)c2)nn1 -2.1%, Cc1ccc(SCC(=O)Nc2ccc3oc(-c4ccccc4C)nc3c2)cc1 -0.2%
